According to article PMC12215968:

Columns and labels:
[1] = molecular target: Eukaryotic translation initiation factor 3 subunit C (UniProt Q99613); experiment: cross-linking mass spectrometry
[2] = molecular target: Peptidyl-prolyl cis-trans isomerase A (UniProt P62937); experiment: cross-linking mass spectrometry
Thymosin beta-4 = Thymosin beta-4 (UniProt P62328); experiment: cross-linking mass spectrometry
[3] = molecular target: 26S proteasome non-ATPase regulatory subunit 2 (UniProt Q13200); experiment: cross-link between two proteins; cross-linking mass spectrometry
[4] = molecular target: Adenylyl cyclase-associated protein 1 (UniProt Q01518); experiment: as above
[5] = molecular target: Elongation factor 1-alpha 2 (UniProt Q05639); experiment: as above
[6] = molecular target: Heat shock protein HSP 90-beta (UniProt P08238); experiment: as above
[7] = molecular target: Putative heat shock protein HSP 90-beta-3 (UniProt Q58FF7); experiment: as above
Histone H1.2 = Histone H1.2 (UniProt P16403); experiment: as above
Histone H2B type F-S = Histone H2B type F-S (UniProt P57053); experiment: as above
Junctophilin-2 = molecular target: T1, Junctophilin-2 (UniProt Q9BR39); experiment: as above
T1 sequence: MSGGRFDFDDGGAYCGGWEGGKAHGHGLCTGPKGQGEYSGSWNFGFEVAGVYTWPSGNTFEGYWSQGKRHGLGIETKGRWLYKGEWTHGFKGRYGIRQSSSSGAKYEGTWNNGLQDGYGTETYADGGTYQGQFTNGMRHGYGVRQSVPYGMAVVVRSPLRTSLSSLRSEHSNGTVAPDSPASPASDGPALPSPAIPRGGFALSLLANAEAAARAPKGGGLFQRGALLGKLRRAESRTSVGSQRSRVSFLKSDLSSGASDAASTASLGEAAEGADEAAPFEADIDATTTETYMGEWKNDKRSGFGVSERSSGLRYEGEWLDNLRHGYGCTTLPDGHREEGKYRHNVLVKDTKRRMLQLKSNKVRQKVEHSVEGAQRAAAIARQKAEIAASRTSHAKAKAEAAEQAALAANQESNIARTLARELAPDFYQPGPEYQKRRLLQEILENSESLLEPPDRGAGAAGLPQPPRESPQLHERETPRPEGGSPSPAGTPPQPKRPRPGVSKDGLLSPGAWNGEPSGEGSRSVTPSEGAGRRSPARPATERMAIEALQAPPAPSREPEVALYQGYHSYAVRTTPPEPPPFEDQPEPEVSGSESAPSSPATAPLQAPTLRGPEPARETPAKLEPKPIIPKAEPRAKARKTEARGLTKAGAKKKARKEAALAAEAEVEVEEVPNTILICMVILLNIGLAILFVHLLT

[8] = molecular target: Large ribosomal subunit protein eL24 (UniProt P83731); experiment: as above
[9] = molecular target: Ribosomal protein eL42-like (UniProt Q969Q0); experiment: as above
Thymosin beta-10 = Thymosin beta-10 (UniProt P63313); experiment: as above
[10] = molecular target: Ubiquitin-conjugating enzyme E2 L3 (UniProt P68036); experiment: as above
[11] = molecular target: Ubiquitin-like FUBI-ribosomal protein eS30 fusion protein (UniProt P62861); experiment: as above
[12] = molecular target: Ubiquitin-ribosomal protein eS31 fusion protein (UniProt P62979); experiment: as above

Small ribosomal subunit protein uS15, P62277
listed as a hit [1]: yes

Actin, cytoplasmic 1, P60709
listed as a hit [2]: yes
listed as a hit (Thymosin beta-4): yes

26S proteasome regulatory subunit 8, P62195
listed as a hit [3]: yes

Actin, alpha cardiac muscle 1, P68032
listed as a hit [4]: yes

Large ribosomal subunit protein uL13, P40429
listed as a hit [5]: yes

O60361
listed as a hit [6]: yes
listed as a hit [7]: yes

Non-histone chromosomal protein HMG-17, P05204
listed as a hit (Histone H1.2): yes

Histone H2A type 1, P0C0S8
listed as a hit (Histone H2B type F-S): yes

Histone H2B type 1-C/E/F/G/I, P62807
listed as a hit (Junctophilin-2): yes

Large ribosomal subunit protein eL8, P62424
listed as a hit [8]: yes

Large ribosomal subunit protein uL1, P62906
listed as a hit [9]: yes

Actin, cytoplasmic 2, P63261
listed as a hit (Thymosin beta-10): yes

Ubiquitin-ribosomal protein eS31 fusion protein, P62979
listed as a hit [10]: yes

Elongation factor 2, P13639
listed as a hit [11]: yes

Histone H2A type 1-B/E, P04908
listed as a hit [12]: yes

Histone H2A type 1-D, P20671
listed as a hit [12]: yes
